# Assay results reported in PubChem BioAssay.
# The source made the active and inactive calls.
# Experiments:
# Albumin (Bos taurus) = Albumin (Bos taurus) (UniProt P02769); assay: compounds binding labelled BSA control protein – biochemical, small-molecule microarray, Alexa647 label, 635/667 nm fluorescence, artefact control for SMM control protein annotation, profiling panel (AID 1118); conditions: BSA-A647 binding, fluorescence 635 nm, higher = more signal;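 also: score merges 667 nm emission intensity and signal-to-noise per printed compound spot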
# Albumin (Bos taurus), sequence (P02769 whole entry, looked up): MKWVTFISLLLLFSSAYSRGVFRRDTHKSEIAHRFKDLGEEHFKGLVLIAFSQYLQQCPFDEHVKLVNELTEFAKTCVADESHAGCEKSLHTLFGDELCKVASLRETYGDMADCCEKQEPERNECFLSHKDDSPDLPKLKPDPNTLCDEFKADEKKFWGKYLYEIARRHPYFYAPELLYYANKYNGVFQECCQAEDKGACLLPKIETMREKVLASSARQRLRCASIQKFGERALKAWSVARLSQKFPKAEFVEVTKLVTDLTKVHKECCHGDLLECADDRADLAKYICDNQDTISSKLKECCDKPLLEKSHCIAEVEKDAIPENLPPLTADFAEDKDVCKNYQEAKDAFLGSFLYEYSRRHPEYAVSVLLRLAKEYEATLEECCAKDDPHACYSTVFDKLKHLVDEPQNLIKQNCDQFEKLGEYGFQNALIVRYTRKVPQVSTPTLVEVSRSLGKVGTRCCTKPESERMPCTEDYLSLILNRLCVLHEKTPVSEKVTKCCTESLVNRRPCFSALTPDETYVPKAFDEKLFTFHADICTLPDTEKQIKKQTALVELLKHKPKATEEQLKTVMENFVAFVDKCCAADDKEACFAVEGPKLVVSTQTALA
# [1] = probe aXIP binding to arrayed compounds – biochemical, NeuroSMM set, 635/667 nm fluorescence, primary screen (AID 1119); conditions: small-molecule microarray, higher = more signal, called active from +8 up or from −8 down;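 also: probe is the protein aXip251-270 applied at 1 µg/mL to compound-printed slides; binding of probe to printed compounds measured as 667 nm fluorescence plus signal to noise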
# [2] = probe aNOTCH3 binding on compound microarray – biochemical, small-molecule microarray, 635/667 nm fluorescence, primary screen (AID 1120); conditions: higher = more signal;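 also: probe is a biotin-tagged antibody raised against NOTCH3 rather than NOTCH3 protein; score merges spot fluorescence near 667 nm with spot signal to noise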
# [3] = probe aNOTCH2 binding on compound microarray – biochemical, small-molecule microarray, 635/667 nm fluorescence, primary screen (AID 1121); conditions: higher = more signal;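 also: score merges feature fluorescence read at 667 nm with its signal to noise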
# [4] = target: Carbonic anhydrase 2 (Homo sapiens) (UniProt P00918); assay: compounds binding carbonic anhydrase 2 – biochemical, small-molecule microarray, Alexa647-labelled CAII, profiling panel (AID 1122); conditions: CAII-A647 binding fluorescence, higher = more signal
# [5] = COS7 lysate on small-molecule microarray, probe aHis, 635 nm (AID 1123); conditions: COS7 cell lysate, fluorescence, higher = more signal;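 also: z-score combines 667nm fluorescence intensity with signal-to-noise per printed compound spot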
# [6] = probe aLAP1 signal on lysate-treated microarray – cell lysate, small-molecule microarray, COS7 lysate, primary screen (AID 1124); conditions: probe aLAP1, fluorescence, higher = more signal;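 also: lysate comes from COS7 cells expressing LAP1 and is applied at 0.3 µg/mL; score merges spot fluorescence near 667 nm with signal-to-noise over triplicate slides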
# Sam68 (KHDRBS1) = assay: compounds binding KHDRBS1 protein – biochemical, small-molecule microarray, 635 nm fluorescence, primary screen (AID 1125); conditions: higher = more signal;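 also: score merges 667 nm channel intensity with signal to noise over triplicate slides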
# [7] = system: Chordin-like protein 2 (CHRDL2); assay: compounds binding chordin-like 2 – biochemical, small-molecule microarray, 635 nm fluorescence, primary screen (AID 1126); conditions: fluorescence 635 nm, higher = more signal;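 also: printed compound slides probed with Chrdl2 protein at 4 µg/mL for 1 h at 4 C; score merges 667 nm emission intensity with signal to noise over three replicate slides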
# [8] = target: Concanavalin-A (Canavalia ensiformis) (UniProt P02866); assay: compounds binding concanavalin A lectin – biochemical, small-molecule microarray, Alexa647 label, 635 nm, artefact control for SMM control protein annotation, primary screen (AID 1127); conditions: ConA-A647 binding fluorescence, higher = more signal;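 also: z combines 667 nm emission intensity with signal-to-noise across three replicate slides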
# Concanavalin-A (Canavalia ensiformis), sequence (P02866 whole entry, looked up): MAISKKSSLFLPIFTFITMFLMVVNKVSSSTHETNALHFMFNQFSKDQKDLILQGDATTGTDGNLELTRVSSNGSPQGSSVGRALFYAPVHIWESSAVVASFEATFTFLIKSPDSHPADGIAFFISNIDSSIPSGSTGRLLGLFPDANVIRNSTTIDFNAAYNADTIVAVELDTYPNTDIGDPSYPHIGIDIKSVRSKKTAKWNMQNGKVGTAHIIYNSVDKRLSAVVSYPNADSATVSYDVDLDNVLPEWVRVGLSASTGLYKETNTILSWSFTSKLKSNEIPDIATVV
# [9] = compounds binding Alexa647 anti-His antibody – biochemical, small-molecule microarray, 635 nm fluorescence, artefact control for SMM control protein annotation, primary screen (AID 1128); conditions: higher = more signal;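 also: score merges feature fluorescence with signal-to-noise for each printed compound spot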
# [10] = system: Human papillomavirus type 1a E7 protein (residues 1-88); assay: HPV1a E7 small-molecule binders, primary screen, biochemical, small-molecule microarray, residues 1-88, 635 nm (AID 1129); conditions: small-molecule microarray binding, fluorescence 635 nm; higher = more signal
# [11] = target: Focal adhesion kinase 1 (Homo sapiens) (UniProt Q05397); assay: PTK2 protein binding on printed compound slides – biochemical, small-molecule microarray, 635/667 nm fluorescence, BSA, DTT, primary screen (AID 1130); conditions: 635 nm fluorescence, higher = more signal;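 also: composite of spot emission at 667 nm and signal to noise over triplicate slides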
# Focal adhesion kinase 1 (Homo sapiens), sequence (Q05397 whole entry, looked up): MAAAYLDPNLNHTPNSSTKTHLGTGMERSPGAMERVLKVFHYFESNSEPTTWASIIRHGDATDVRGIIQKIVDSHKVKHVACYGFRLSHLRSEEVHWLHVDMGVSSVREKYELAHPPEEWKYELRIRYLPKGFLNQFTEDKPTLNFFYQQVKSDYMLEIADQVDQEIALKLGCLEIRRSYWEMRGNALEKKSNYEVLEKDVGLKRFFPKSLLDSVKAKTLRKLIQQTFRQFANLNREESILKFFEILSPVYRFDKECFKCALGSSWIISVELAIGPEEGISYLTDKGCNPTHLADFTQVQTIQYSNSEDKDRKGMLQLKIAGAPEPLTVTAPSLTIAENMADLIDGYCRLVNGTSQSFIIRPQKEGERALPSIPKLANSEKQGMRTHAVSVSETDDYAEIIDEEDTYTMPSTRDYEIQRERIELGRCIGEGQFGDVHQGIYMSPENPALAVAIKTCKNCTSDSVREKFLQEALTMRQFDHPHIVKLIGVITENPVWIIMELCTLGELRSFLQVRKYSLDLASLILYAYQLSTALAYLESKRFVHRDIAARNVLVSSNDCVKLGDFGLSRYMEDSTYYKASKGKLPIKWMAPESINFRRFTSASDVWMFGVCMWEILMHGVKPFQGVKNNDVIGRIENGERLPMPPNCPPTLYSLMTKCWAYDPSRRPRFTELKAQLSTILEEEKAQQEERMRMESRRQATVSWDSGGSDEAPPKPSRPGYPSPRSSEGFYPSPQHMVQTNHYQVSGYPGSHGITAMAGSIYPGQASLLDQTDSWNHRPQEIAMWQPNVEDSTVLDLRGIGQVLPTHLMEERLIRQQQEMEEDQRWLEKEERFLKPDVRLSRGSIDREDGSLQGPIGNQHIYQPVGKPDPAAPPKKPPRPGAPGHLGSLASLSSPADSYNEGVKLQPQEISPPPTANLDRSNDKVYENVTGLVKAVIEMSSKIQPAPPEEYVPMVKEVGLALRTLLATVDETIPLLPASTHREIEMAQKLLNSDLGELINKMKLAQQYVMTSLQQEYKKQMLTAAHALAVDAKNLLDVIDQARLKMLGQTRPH
# [12] = system: Fibrinogen (Alexa647-labelled); assay: Alexa647-fibrinogen binding to printed small molecules – biochemical, small-molecule microarray, 635/667 nm fluorescence, artefact control for SMM control-protein annotation, profiling panel (AID 1131); conditions: fibrinogen-A647 binding fluorescence, higher = more signal;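 also: z-score merges 667 nm fluorescence with per-spot signal-to-noise over triplicate slides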
# [13] = target: Follistatin (Homo sapiens) (UniProt P19883); assay: FST protein binding to printed compounds – biochemical, small-molecule microarray, 635/667 nm fluorescence, primary screen (AID 1132); conditions: 635 nm fluorescence, higher = more signal
# Follistatin (Homo sapiens), sequence (P19883 whole entry, looked up): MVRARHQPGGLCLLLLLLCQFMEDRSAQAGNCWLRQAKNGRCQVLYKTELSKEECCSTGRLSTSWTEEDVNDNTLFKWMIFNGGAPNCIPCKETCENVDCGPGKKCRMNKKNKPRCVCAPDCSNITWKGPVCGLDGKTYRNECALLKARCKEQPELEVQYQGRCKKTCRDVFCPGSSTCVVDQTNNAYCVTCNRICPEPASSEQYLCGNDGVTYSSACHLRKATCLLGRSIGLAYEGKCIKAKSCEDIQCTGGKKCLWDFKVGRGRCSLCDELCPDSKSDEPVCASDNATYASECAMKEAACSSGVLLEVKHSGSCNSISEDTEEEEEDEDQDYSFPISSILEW
# [14] = target: Fibroblast growth factor 2 (Homo sapiens) (UniProt P09038); assay: basic fibroblast growth factor binding to printed compounds – biochemical, small-molecule microarray, 635/667 nm fluorescence, primary screen (AID 1133); conditions: FGF2, fluorescence 635/667, higher = more signal
# Fibroblast growth factor 2 (Homo sapiens), sequence (P09038 whole entry, looked up): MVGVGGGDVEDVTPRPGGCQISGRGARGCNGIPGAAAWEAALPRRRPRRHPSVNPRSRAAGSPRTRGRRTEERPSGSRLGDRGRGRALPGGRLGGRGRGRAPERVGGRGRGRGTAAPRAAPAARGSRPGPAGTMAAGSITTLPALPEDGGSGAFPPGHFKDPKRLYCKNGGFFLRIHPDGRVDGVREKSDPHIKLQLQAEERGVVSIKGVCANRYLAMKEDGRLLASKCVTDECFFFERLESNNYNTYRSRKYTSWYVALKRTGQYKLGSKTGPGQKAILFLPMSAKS
# [15] = JC-1 mitochondrial potential readout, lung cancer cells – cell-based, A549, JC-1 fluorescence, basal, 24 h, 100 nL, profiling panel (AID 1138); conditions: higher = more signal;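 also: A549 lung adenocarcinoma cells under basal conditions with no added stimulus; test concentration not given here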
# Lefty1 = Lefty1 protein binding to printed compounds – biochemical, small-molecule microarray, 635/667 nm fluorescence, primary screen (AID 1139); conditions: fluorescence 635/667, higher = more signal
# [16] = system: wheat germ agglutinin (Triticum aestivum), Alexa647-labelled; assay: Alexa647-WGA lectin binding to printed small molecules – biochemical, small-molecule microarray, 635/667 nm fluorescence, artefact control for SMM control-protein annotation, profiling panel (AID 1140); conditions: WGA-A647 binding, 635 nm fluorescence, higher = more signal;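 also: score merges 667 nm feature emission with signal to noise over triplicate slides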
# [17] = target: Luciferin 4-monooxygenase (Photinus pyralis) (UniProt P08659); assay: inhibition of purified Photinus pyralis luciferase – biochemical, luminescence, purified enzyme, 2006 set, primary screen (AID 1141); conditions: purified firefly luciferase, SteadyGlo luminescence, 30 min; higher = more signal, called active from +8 up or from −8 down;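 also: cell-free assay with purified firefly luciferase at 100 ng per well in PBS; test concentration not given here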
# Luciferin 4-monooxygenase (Photinus pyralis), sequence (P08659 whole entry, looked up): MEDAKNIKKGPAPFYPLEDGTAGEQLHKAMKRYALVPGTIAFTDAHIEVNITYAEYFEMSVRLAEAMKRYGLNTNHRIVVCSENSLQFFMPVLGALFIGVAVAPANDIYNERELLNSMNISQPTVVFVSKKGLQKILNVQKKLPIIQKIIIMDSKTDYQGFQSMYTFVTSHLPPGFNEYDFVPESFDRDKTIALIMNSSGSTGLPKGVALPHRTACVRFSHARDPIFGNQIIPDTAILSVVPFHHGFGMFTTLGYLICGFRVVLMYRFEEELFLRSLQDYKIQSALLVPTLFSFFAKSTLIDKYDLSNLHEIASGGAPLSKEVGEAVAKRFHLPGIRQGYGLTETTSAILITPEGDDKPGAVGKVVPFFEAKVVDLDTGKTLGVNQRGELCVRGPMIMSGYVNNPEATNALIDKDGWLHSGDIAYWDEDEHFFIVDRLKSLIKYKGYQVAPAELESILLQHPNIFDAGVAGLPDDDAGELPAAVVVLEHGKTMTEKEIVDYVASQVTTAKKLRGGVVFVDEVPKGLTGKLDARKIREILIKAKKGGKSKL
SMILES,composite z-score (Albumin (Bos taurus)),composite Z-score [1],composite z-score [2],composite z-score [3],composite z-score [4],composite z-score [5],composite z-score [6],composite z-score (Sam68 (KHDRBS1)),composite z-score [7],composite z-score [8],composite z-score [9],composite z-score [10],composite z-score [11],composite z-score [12],composite z-score [13],composite z-score [14],z-score [15],composite z-score (Lefty1),composite z-score [16],z-score [17]
C=CC[C@]1(C(N)=O)COC(c2ccc(OCCCO)cc2)=N1,0.102,0.0767 (inactive),0.0831,-0.104,0.903,0.148,-0.136,-0.133,0.0919,0.817,1.07,0.017,0.2,0.561,0.786,1.31,0.359,0.863,0.493,0.322 (inactive)
CC1CC/C=C\[C@H]2OC34C=CCN(Cc5ccccc5)C(=O)[C@H]3N(C(C)CO)C(=O)[C@@H]4C2C(=O)O1 (stereo not given in full),-0.852,-0.592 (inactive),-0.0647,-0.0846,0.331,-0.412,-0.0231,-0.99,-0.0576,-0.239,-0.216,-0.922,-0.286,-0.696,0.462,-0.005,0.924,1.06,-0.626,-0.97 (inactive)
O=C(CS)NCCCCCNC(=O)[C@H]1C[C@H]2C(=O)NCC(=O)N2[C@H]1c1cccc(OCCO)c1,-0.221,-0.269 (inactive),-0.249,-0.164,0.728,0.0504,-0.442,-0.956,0.577,0.687,-0.0298,-0.864,0.319,0.0186,0.952,0.399,-0.0613,-0.0561,-0.347,0.76 (inactive)
CCCC[C@@H]1C[C@H]1[C@@H](NC(=O)c1cccnc1)c1ccc(Cl)cc1,-1.41,-0.29 (inactive),-0.429,-0.185,-0.404,0.878,-0.271,-1.27,-1.95,-2.03,-1.38,-2.87,-0.518,-2.97,-2.16,-2.46,0.66,-2.59,-1.72,0.928 (inactive)
COC(=O)[C@@]1(Cc2ccccc2)[C@H]2c3cc(C(=O)N4CCCC4)n(Cc4c(CO)[nH]cc(C)c4=O)c3C[C@H]2CN1C(=O)c1ccccc1,0.677,-0.0461 (inactive),0.0076,0.154,0.701,2.64,1.32,0.109,-0.174,0.0417,1.18,0.93,0.777,0.827,0.518,-0.258,-0.0421,-0.816,1.05,2.49 (inactive)
C#CCN(C/C=C/c1ccccc1)[C@H](CO)c1ccccc1,-0.287,-0.014 (inactive),-0.274,-0.196,0.0571,-0.128,-0.0886,-0.142,-0.0231,-0.159,-0.429,0.168,-0.0352,-0.213,0.495,0.444,-1.38,0.968,0.241,0.616 (inactive)
O=C(O)[C@@]1(CCS(=O)(=O)c2ccccc2)N=C(c2ccc(OCCCO)cc2)O[C@H]1c1ccccc1,0.978,-0.83 (inactive),0.156,-0.0331,0.864,2.21,-0.334,1.2,-0.765,0.766,2.65,0.23,0.264,0.993,0.265,-0.761,0.175,-0.387,0.763,-1.56 (inactive)
C#CCNCc1ccccc1,-0.172,0.204 (inactive),-0.201,-0.117,-0.0848,-0.0833,0.149,0.44,0.128,0.159,0.3,0.736,-0.101,-0.395,0.065,0.166,0.588,0.0644,-0.219,-0.352 (inactive)
